# PubChem BioAssay
# The source made the active and inactive calls.
# Experiments:
# [1] = optical density shifts of acrAB sulA E. coli – strain DRC41, OD650, 48 h, E. coli filamentation inducer project, primary screen (AID 1152); details: higher = more signal, called active from +8 up or from −8 down;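 note: E. coli MC1000 strain DRC41 lacking acrAB efflux pump and sulA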
# [2] = probe aLefty1 binding on compound microarray – biochemical, small-molecule microarray, 635/667 nm fluorescence, primary screen (AID 1153); details: higher = more signal;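 note: score merges spot fluorescence with signal-to-noise ratio from the scanned slide images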
# [3] = plasmodial surface anion channel blockers, osmotic lysis – cell-based, P. falciparum Indochina, OD700, 1 h, primary screen (AID 1154); details: P. falciparum Indochina infected RBC osmotic lysis, higher = more signal, called active from +8 up or from −8 down
# [4] = plasmodial surface anion channel blockers, osmotic lysis – cell-based, P. falciparum Indochina, OD700, 2 h, primary screen (AID 1155);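 note: lysis reports solute entry through the parasite surface anion channel PSAC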; details: P. falciparum Indochina infected erythrocytes, higher = more signal, called active from +8 up or from −8 down
# [5] = changes in parasitized red cell lysis, either direction – P. falciparum Indochina, OD700, 3 h, PSAC antagonist project, primary screen (AID 1156); details: P. falciparum-infected erythrocytes, osmotic lysis, higher = more signal, called active from +8 up or from −8 down
# [6] = plasmodial surface anion channel blockers, osmotic lysis – cell-based, P. falciparum Indochina, OD700, 18 h, primary screen (AID 1157); details: P. falciparum Indochina infected erythrocytes, osmotic lysis OD700, 18 h; higher = more signal, called active from +8 up or from −8 down
# [7] = S6 kinase pathway phospho-S6 level changes – cell-based, A549, cytoblot, luminescence, serum-stimulated, primary screen (AID 1158); details: 5 h, higher = more signal;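 note: serum-stimulated A549 lung adenocarcinoma cells; signal is phosphorylated S6 detected by cytoblot immunostaining with HRP secondary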
# [8] = target: NADPH oxidase 2 (Homo sapiens) (UniProt P04839); assay: compounds shifting NOX2 Amplex Red fluorescence – cell-based, HEK293-NOX2, PMA-stimulated, NOX inhibitor project, primary screen (AID 1159); details: 45 min, higher = more signal, called active from +8 up or from −8 down; note: test concentration not given here
# Chain of NADPH oxidase 2 (Homo sapiens) (P04839 whole entry, looked up): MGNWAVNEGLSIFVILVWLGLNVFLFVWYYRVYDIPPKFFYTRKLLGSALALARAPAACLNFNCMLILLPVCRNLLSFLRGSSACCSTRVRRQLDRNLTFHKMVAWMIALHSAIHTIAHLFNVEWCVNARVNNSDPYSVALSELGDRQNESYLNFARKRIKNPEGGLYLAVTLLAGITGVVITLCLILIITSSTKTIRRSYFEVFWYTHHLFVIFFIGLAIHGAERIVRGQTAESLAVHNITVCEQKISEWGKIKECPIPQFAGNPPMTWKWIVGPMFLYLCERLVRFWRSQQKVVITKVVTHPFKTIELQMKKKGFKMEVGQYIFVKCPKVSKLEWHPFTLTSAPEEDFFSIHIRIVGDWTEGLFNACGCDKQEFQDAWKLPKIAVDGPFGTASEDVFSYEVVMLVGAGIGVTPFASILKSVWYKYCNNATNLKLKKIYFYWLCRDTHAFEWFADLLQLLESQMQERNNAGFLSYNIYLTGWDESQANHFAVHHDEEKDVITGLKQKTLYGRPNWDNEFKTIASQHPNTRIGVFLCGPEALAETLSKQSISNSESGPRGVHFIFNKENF
# [9] = target: NADPH oxidase 4 (Homo sapiens) (UniProt Q9NPH5); assay: compounds shifting NOX4 Amplex Red fluorescence – cell-based, HEK293-NOX4, tetracycline-induced, NOX inhibitor project, primary screen (AID 1160); details: HEK293-NOX4, Amplex Red H2O2 fluorescence, 45 min; higher = more signal, called active from +8 up or from −8 down
# Chain of NADPH oxidase 4 (Homo sapiens) (Q9NPH5 whole entry, looked up): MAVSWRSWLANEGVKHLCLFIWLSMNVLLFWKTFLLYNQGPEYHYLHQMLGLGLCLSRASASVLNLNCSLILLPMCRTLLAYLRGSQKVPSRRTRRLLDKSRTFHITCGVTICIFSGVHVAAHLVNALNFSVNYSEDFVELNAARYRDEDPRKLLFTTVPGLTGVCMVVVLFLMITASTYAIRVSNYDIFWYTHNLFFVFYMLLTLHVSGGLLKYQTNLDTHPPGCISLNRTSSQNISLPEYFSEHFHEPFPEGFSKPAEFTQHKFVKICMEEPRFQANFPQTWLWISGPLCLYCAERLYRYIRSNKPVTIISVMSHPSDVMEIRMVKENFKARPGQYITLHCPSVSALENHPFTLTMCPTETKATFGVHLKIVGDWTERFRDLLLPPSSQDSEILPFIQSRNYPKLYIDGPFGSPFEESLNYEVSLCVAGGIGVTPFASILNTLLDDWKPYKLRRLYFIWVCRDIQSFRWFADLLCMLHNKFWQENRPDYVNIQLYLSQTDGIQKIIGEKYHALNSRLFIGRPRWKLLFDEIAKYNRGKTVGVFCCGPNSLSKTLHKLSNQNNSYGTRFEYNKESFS
# [10] = target: NADPH oxidase 5 (Homo sapiens) (UniProt Q96PH1); assay: compounds shifting NOX5 Amplex Red fluorescence – cell-based, HEK293-NOX5, NOX inhibitor project, primary screen (AID 1161); details: HEK293-NOX5, ionomycin, 45 min, higher = more signal
# Chain of NADPH oxidase 5 (Homo sapiens) (Q96PH1 whole entry, looked up): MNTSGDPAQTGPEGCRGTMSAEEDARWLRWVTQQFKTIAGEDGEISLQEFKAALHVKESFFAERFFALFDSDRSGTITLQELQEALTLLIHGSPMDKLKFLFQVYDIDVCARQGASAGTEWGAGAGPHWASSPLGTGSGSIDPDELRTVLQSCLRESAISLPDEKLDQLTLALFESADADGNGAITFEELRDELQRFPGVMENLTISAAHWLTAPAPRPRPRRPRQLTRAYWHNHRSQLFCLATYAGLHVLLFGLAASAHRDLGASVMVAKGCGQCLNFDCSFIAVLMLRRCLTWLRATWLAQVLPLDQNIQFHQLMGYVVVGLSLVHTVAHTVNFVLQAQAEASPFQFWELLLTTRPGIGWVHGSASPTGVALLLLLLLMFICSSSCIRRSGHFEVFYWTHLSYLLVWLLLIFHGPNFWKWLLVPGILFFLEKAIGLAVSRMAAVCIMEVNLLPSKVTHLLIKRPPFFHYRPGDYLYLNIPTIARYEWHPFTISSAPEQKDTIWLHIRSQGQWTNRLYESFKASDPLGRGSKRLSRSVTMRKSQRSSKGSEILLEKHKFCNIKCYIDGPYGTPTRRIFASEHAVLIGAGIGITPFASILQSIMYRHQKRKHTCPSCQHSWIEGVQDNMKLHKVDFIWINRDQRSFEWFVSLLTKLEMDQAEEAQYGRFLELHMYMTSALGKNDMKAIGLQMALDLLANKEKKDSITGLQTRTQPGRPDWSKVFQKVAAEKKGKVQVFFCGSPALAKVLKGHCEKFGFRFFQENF
# [11] = compound effects on lung adenocarcinoma cell viability – A549, calcein-AM fluorescence, 48 h, basal, profiling panel (AID 1162); details: higher = more signal; note: test concentration not given here
# [12] = compound effects on differentiated 3T3-L1 adipocyte viability – cell-based, 3T3-L1 adipocytes, calcein-AM fluorescence, 48 h, basal, profiling panel (AID 1163); details: 3T3-L1 adipocytes viability, higher = more signal; note: test concentration not given here
# [13] = compound effects on hepatocellular carcinoma cell viability – HepG2, calcein-AM fluorescence, 48 h, basal, profiling panel (AID 1164); details: higher = more signal; note: test concentration not given here
# [14] = compound effects on multiple myeloma cell viability – MM1S, calcein-AM fluorescence, 48 h, basal, profiling panel (AID 1165); details: higher = more signal;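 note: viability of MM1S multiple myeloma cells under basal unstimulated conditions; test concentration not given here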
# [15] = calcein-AM signal in unstimulated myeloma cells – cell-based, calcein-AM fluorescence, 48 h, PK04 Diversity Set, profiling panel (AID 1166); details: RPMI8226 myeloma viability, higher = more signal;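 note: cells grown under basal conditions without added stimulus; test concentration not given here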
# [16] = JC-1 mitochondrial signal, unstimulated HepG2 cells – cell-based, JC-1 fluorescence, 24 h, 100 nL compound, profiling panel (AID 1167); details: HepG2 mitochondrial potential, higher = more signal; note: test concentration not given here
# [17] = JC-1 mitochondrial signal, unstimulated adipocytes – cell-based, JC-1 fluorescence, 3T3-L1 adipocytes, 24 h, 100 nL compound, profiling panel (AID 1168); details: JC-1 mitochondrial fluorescence, higher = more signal, called active from +8 up or from −8 down; note: test concentration not given here
# [18] = JC-1 mitochondrial signal, unstimulated myeloma cells – cell-based, JC-1 fluorescence, RPMI8226, 24 h, 100 nL compound, profiling panel (AID 1169); details: JC-1 mitochondrial potential fluorescence, higher = more signal; note: test concentration not given here
# [19] = JC-1 mitochondrial signal, unstimulated MM1S myeloma – cell-based, JC-1 fluorescence, 24 h, 100 nL compound, profiling panel (AID 1170); details: MM1S mitochondrial potential, higher = more signal; note: test concentration not given here
# [20] = resazurin metabolic signal in A549 cells – cell-based, resazurin fluorescence, 24 h, PK04 Diversity Set, profiling panel (AID 1171); details: A549 viability, higher = more signal, called active from +8 up or from −8 down; note: test concentration not given here
SMILES,z-score [1],composite z-score [2],z-score [3],z-score [4],z-score [5],z-score [6],z-score [7],z-score [8],z-score [9],z-score [10],z-score [11],z-score [12],z-score [13],z-score [14],z-score [15],z-score [16],z-score [17],z-score [18],z-score [19],z-score [20]
CCCNC(=O)[C@@]1(C)c2ccccc2C(=O)N(C(C)C)[C@H]1c1ccc(CO)cc1,-0.374 (inactive),0.0371,4.24 (inactive),-0.445 (inactive),2.44 (inactive),-0.804 (inactive),2.12,-2.39 (inactive),-2.3 (inactive),-3.6,-0.23,0.793,-0.13,-0.634,-0.025,0.977,-0.0917 (inactive),0.0976,-0.426,0.788 (inactive)
CCOC(=O)C1=CC[C@@H](c2cccc(Cl)c2)N(S(=O)(=O)c2ccc(C)cc2)[C@H]1c1ccc(C#N)cc1,-1.41 (inactive),0.514,1.53 (inactive),1.34 (inactive),0.0178 (inactive),0.729 (inactive),-0.438,0.827 (inactive),1.2 (inactive),0.639,0.384,-1.03,-0.474,-0.692,-0.704,1.38,0.0503 (inactive),-0.62,-1.29,1.27 (inactive)
COCC1=C([C@H](O)CCc2ccccc2)[C@H](CO)[C@@H]2C(=O)N(Cc3ccccc3)C(=O)[C@@H]2C1,1.72 (inactive),-0.194,15.3 (active),2.04 (inactive),0.23 (inactive),0.477 (inactive),0.24,-0.543 (inactive),0.21 (inactive),-0.0312,0.883,0.709,0.984,0.418,0.438,0.592,0.424 (inactive),0.469,-1.37,0.859 (inactive)
CC(C)C(=C=CC[C@H](O)c1ccccc1OCCO)CCO,-0.42 (inactive),-0.0576,2.08 (inactive),-0.0743 (inactive),-0.163 (inactive),0.013 (inactive),-0.2,-0.353 (inactive),0.323 (inactive),-0.738,-0.417,-1.06,-0.07,-0.256,-1.56,-0.926,-0.318 (inactive),-0.424,-0.305,-0.245 (inactive)
C=C(CCCC)C(=O)CC[C@H](OC(C)=O)c1ccc(CO)o1,0.33 (inactive),0.929,2.26 (inactive),-0.43 (inactive),0.25 (inactive),-1.8 (inactive),0.612,0.184 (inactive),0.209 (inactive),-1.32,-0.0395,1.87,-0.576,-1.65,-0.0314,0.299,1.14 (inactive),0.0658,0.376,-0.485 (inactive)
CN(C)CCCC[C@@H]1NC(=O)[C@@H]2C[C@H](C(=O)NCc3ccc(F)cc3)[C@H](c3cccc(OCCO)c3)N2C1=O,-0.179 (inactive),0.19,5.87 (inactive),0.995 (inactive),-1.39 (inactive),0.546 (inactive),0.612,1.85 (inactive),1.37 (inactive),1.55,0.514,-0.0506,0.554,0.731,1.02,2.08,0.544 (inactive),0.46,-0.749,-0.158 (inactive)
C=CCOC(=O)[C@@H]1[C@H]2C(=O)O[C@H](c3ccccc3)[C@H](c3ccccc3)N2[C@H](c2ccc(OCCOC(=O)[C@H]3C[C@H]4C(=O)N[C@@H](Cc5ccccc5)C(=O)N4[C@H]3c3ccc(O)cc3)cc2)[C@@]12C(=O)Nc1ccc(I)cc12,-1.78 (inactive),-0.539,6.54 (inactive),5.05 (inactive),-2.73 (inactive),2.58 (inactive),-1.77,3.07 (inactive),0.471 (inactive),3.69,-0.688,-0.724,-0.0809,-3.46,-2.98,-0.638,1.43 (inactive),-0.609,-1.4,-0.0596 (inactive)
COc1ccc(C(O)C2C=CC3C(=O)N(c4ccccc4)C(=O)C3N2Nc2ccccc2)c2ccccc12 (stereo not given),-0.831 (inactive),0.318,6.65 (inactive),1.75 (inactive),0.303 (inactive),1.34 (inactive),-0.654,-1.48 (inactive),-3.15 (inactive),-2.57,-0.308,-2.02,0.407,-0.174,-0.858,-1.37,-0.849 (inactive),-0.86,-0.978,-0.301 (inactive)
